Molecules are shown by their SMILES. Screen size: about 130,000 compounds; about 550 (0.42%) were called active. Inconclusive results (about 4%) are left out. Calls follow the shape of the dose curve; as a rule, active = well fitted inhibition curve with a large enough effect; inconclusive = small, poorly fitted or top-dose-only effect, or effect the other way; inactive = flat fitted curve, though single readings scatter. The list comes from a sample in which actives are over-represented; it also holds similar structures and randomly drawn compounds. Entries that show only a call come without a potency.
Potency is read from the fitted curve at half-maximal effect.

This experiment in a line: qHTS Assay for Inhibitors of the ERK Signaling Pathway using a Homogeneous Screening Assay; Stimulation with EGF. Also: nearly all actives have a fitted effect of over 55% in size. The settings on record: HEK293-V1b, EGF-stimulated phospho-ERK AlphaScreen; series mostly up to 11.5 µM. In a few lines:
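HEK293 cells stably expressing V1b receptor, serum-reduced (1% FBS) overnight, pretreated 30 min with compound, then stimulated 5 min with 25 nM EGF; phospho-ERK detected by AlphaScreen SureFire. AC50 from Hill fits, normalized to DMSO and EGF.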
Background: In qHTS, concentration-response curves come from the screen itself.
Consider `Oc1oc(-c2ccccc2Br)nc1/C=N/c1ccccn1`, for which the Potency result is “inactive”.

In the case of `CC1(C)CC(N(Cc2ccccc2)C(=O)Cc2ccccc2)CCO1` (centres undefined), the Potency result was “inactive”. Consider `CN(C)S(=O)(=O)c1ccc(Cl)c(NC(=O)COC(=O)CC(NC(N)=O)c2ccc(Cl)cc2)c1` (centres undefined), for which the Potency result was “inactive”. With `OCCC1CN(Cc2ccc3nsnc3c2)CCN1C1CCCCC1` (centres undefined), the Potency result is “inactive”.

For the molecule `CC(=O)Nc1cccc(-c2nc3ccccc3s2)c1C`, the Potency result was “inactive”. To `O=C1CC2(CC(c3ccc(Cl)cc3)=NO2)C(=O)N1c1ccccc1` (centres undefined) belongs “inactive”; to `CC1=NNC(=O)C1CCC(=O)N/N=C(\C)c1ccc(Cl)cc1` (centres undefined), “inactive”. Consider `CN(CCOc1ccccc1)Cc1nc2cc(Cl)ccc2c(=O)[nH]1`, for which the Potency result is “inactive”. For the molecule `OCCCNc1nccc(-c2cc(Nc3cccc(Cl)c3)ncn2)n1`, the Potency is 22.4 µM (active). Turning to `O=C(COC(=O)c1ccc(S(=O)(=O)Nc2ccccc2)cc1)NCC1CCCO1` (centres undefined), the Potency entry was “inactive”. In the case of `Cc1ccc(S(=O)(=O)N2CCN(C(=O)COC(=O)c3c(C)noc3C)CC2)c(C)c1` it was “inactive”; in that of `COc1ccc(NC(=S)NCCN2CCC(C)CC2)cc1`, “inactive”. With `CCCn1c(NC(=O)C23CC4CC(CC(O)(C4)C2)C3)nc2ccccc21`, the Potency result is “inactive”.

Regarding `CCN(CC)CCCN=Cc1c(O)n(-c2ccc(C)cc2)c(=O)c2ccccc12`, the Potency result is “inactive”. To `O=C(NCc1csc(-c2cccs2)n1)C1CC1` belongs “inactive”.

Consider `CCOc1ccc(/C=C(/NC(=O)c2ccccc2)C(=O)NCCC(=O)O)cc1`, for which the Potency result was “inactive”.

With `Cc1cc(=O)[nH]c(S)c1C#N`, the Potency entry was “inactive”. With `CC(=O)Oc1c2c(c3c(c1CC=C(C)C)O[C@@]14C(=CC5CC1C(C)(C)OC4(C/C=C(\C)C(=O)O)C5=O)C3=O)OC(C)(CCC=C(C)C)C=C2` (some centres undefined), the Potency was 25.1 µM (active).

Regarding `Cc1ccnc(NC(=O)c2ccc(Cl)c([N+](=O)[O-])c2)c1`, the Potency result was “inactive”. To `O=C(Cc1ccc(F)cc1)N1CCN=C1SCc1cccc([N+](=O)[O-])c1` belongs “inactive”; to `O=C(COc1ccc(Cl)cc1[N+](=O)[O-])N1CCCCC1`, “inactive”; to `COC(=O)/C=C(\Oc1ccccc1)C1(O)CCCCC1`, “inactive”. In the case of `O=C(Nc1cc(Cl)cc(Cl)c1)C(NCCCO)c1ccccc1` (centres undefined) it was “inactive”; in that of `COC(OC)c1ccnc(SCc2ccccc2Cl)n1`, “inactive”; in that of `Cc1cc(=O)oc2c(C(=O)c3ccccc3)c(OCC(N)=O)ccc12`, “inactive”.

As for `O=C(CSc1nnnn1-c1ccc(O)cc1)c1ccc(F)cc1`, the Potency entry was “inactive”. To `CCN1CCN(C(=O)c2ccc(CN(c3ccc(C)c(C)c3)S(C)(=O)=O)cc2)CC1` belongs “inactive”. To `COC(=O)c1ccc(NC(=S)NN2CCOCC2)cc1` belongs “inactive”; to `O=C(Cn1cnc2ccccc2c1=O)Nc1cccc(S(=O)(=O)N2CCCCC2)c1`, “inactive”; to `COc1ccc(C/C(N)=N/OC(=O)c2ccco2)cc1OC`, “inactive”. In the case of `O=C(O)c1n[nH]nc1-c1ccccc1` it was “inactive”; in that of `CCOC(=O)c1c(C)oc(C)c(C(=O)OCC)c1=O`, “inactive”. As for `CN(C)S(=O)(=O)c1ccc(C(=O)NCC(C)(C)N2CCOCC2)cc1`, the Potency result was “inactive”. In the case of `CCC(C)N1C(=S)SC(C)(C)C1N(O)C(=O)NC1CCCCC1` (centres undefined) it was “inactive”. Regarding `COc1ccc(CCNC(=O)C(=O)NCC2CCNCC2)cc1OC`, the Potency result is “inactive”. For the molecule `O=C(NC(=S)NC1CCSC1=O)c1ccccc1F` (centres undefined), the Potency is 20 µM (active). As to `O=C(NNC(=O)c1ccccc1[N+](=O)[O-])Nc1ccccc1C(F)(F)F`, the Potency entry is “inactive”. In the case of `CCC(C)NC(=O)CN(C1CCCCC1)S(C)(=O)=O` (centres undefined), the Potency entry is “inactive”. In the case of `O=C(CC(=O)N/N=C\c1ccc(F)cc1)NCCc1ccccc1` it was “inactive”; in that of `CC(=O)Nc1ccc(-c2csc(NC(=O)Nc3ccccc3)n2)cc1`, 25.1 µM (active). As to `CCOC(=O)c1ccccc1NS(=O)(=O)c1ccc(OC)cc1`, the Potency result was “inactive”. On to `COc1ccc(NC(=O)N2CCC(Cc3ccccc3)CC2)cc1`, for which the Potency result is “inactive”. `COC(=O)C1=C(N)Oc2cc(C)[nH]c(=O)c2C1c1ccc(Cl)cc1` (centres undefined): the Potency entry is “inactive”. In the case of `COc1ccc(Cc2nnc(NC(=O)c3cc(OC)c(OC)c(OC)c3)s2)cc1OC` it was “inactive”; in that of `CC1CCCCC1NC(=O)CO/N=C/c1ccc(OC(F)F)cc1` (centres undefined), “inactive”; in that of `CC(C)n1cnc2c(Nc3cccc(Cl)c3)nc(N(CCO)CCCO)nc21`, “inactive”. To `O=c1oc2ccccc2cc1-c1csc(Nc2ccc(O)cc2)n1` belongs 39.8 µM (active); to `CCOC(=O)CN(C(=O)COc1nc(-c2ccccc2)cc(C)c1C#N)c1ccc(F)cc1`, “inactive”. On to `Cn1c(SCC(=O)N2CCOCC2)nnc1-c1ccc2ncccc2c1`, for which the Potency result was “inactive”.

In the case of `O=C(NCc1ccco1)C(=O)c1cn(CC(=O)N2CCCCCC2)c2ccccc12`, the Potency result is “inactive”.

Consider `CC1=NN(c2ccccc2)C(=O)C1C(=O)c1ccc([N+](=O)[O-])cc1` (centres undefined), for which the Potency entry is “inactive”. With `CC(C)(C)c1cc(P(=O)(c2ccccc2)c2ccccc2)ccc1O`, the Potency entry was “inactive”.

As to `O=C(NCc1ccccc1Cl)C1CCN(S(=O)(=O)N2CCOCC2)CC1`, the Potency entry was “inactive”.

Regarding `Cc1c(C(=O)O)nnn1-c1nonc1N`, the Potency entry was “inactive”. To `COc1cc2nc(Cl)nc(NCCO)c2cc1OC` belongs “inactive”; to `CCC/C(C)=N\Nc1nc2c(c(=O)n(C)c(=O)n2C)n1C`, “inactive”; to `Cc1ccc(/C=N/NC(=S)Nc2cccc(S(=O)(=O)N(C)C)c2)o1`, “inactive”.

`Cc1nn(CC(=O)N/N=C/c2ccc(F)cc2)c(C)c1[N+](=O)[O-]`: the Potency entry is “inactive”. In the case of `O=C(Nc1ccccc1Cl)/C(Cl)=C(\Cl)S(=O)c1ccccc1` (centres undefined) it was 31.6 µM (active); in that of `Cc1ccc(C(=O)Nc2nc(N)n(-c3ccccc3)n2)cc1`, “inactive”. On to `O=C(COC(=O)c1ccc(Cl)nc1)NCc1cccs1`, for which the Potency entry is “inactive”. In the case of `O=C(NN1C(=O)C2C(C1=O)C1C=CC2C12CC2)c1ccccc1Cl` (centres undefined) it was “inactive”; in that of `Cc1ccc(CN(Cc2cccnc2)C(=S)Nc2cc(Cl)ccc2C)cc1`, “inactive”; in that of `CCOC(=O)c1c(C)[nH]c2c1-c1ccccc1C(=O)C2=O`, “inactive”. As to `COc1ccc(OC)c(NC(=O)N[C@H](Cc2ccccc2)C(=O)NN)c1`, the Potency entry is “inactive”.

In the case of `COCCCNC(=S)N(Cc1ccccc1)Cc1ccc(F)cc1`, the Potency result was “inactive”. As to `CC1(C)CC(=O)C(CC(=O)N2CCC(Cc3ccccc3)CC2)C(=O)C1`, the Potency result is “inactive”. With `N#C/C(=C/c1ccc(N2CCOCC2)o1)C(=O)N1CCOCC1`, the Potency result was “inactive”.

For `COC(=O)Cc1ccc(Oc2ncc(C(F)(F)F)cc2Cl)cc1`, the Potency entry was “inactive”. `CC(CO)NCC12CC3CC(CC(C3)C1)C2` (centres undefined): the Potency result is “inactive”. Turning to `NCCCCCC(=O)N/N=C/c1ccc2nccnc2c1`, the Potency entry was “inactive”.

For the molecule `Cc1nc2cc(NC(=O)Nc3cccc(F)c3)ccc2n1C`, the Potency result was “inactive”. To `COc1ccccc1Cn1c(CO)nc2ccccc21` belongs “inactive”; to `Cc1nn(CCOc2ccc(Br)cc2)c(C)c1[N+](=O)[O-]`, “inactive”.

The values are drawn from PubChem BioAssay AID1454 (National Center for Advancing Translational Sciences (NCATS), 2008).
